LAP4-GFP MLPCN: modulators of LAP4-GFP expression in yeast, primary screen, S. cerevisiae, multiplex flow cytometry, MLPCN library | 3 h; median GFP as percent of DMSO wells | 320,000 tested, 0.34% active | GFP response vs DMSO, % at 10 µM;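 active means GFP response vs DMSO above a set limit, about the screen mean plus 3 SD, cut at about 150% in these data; inconclusive means under 70 cell events counted for the yeast strain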
CIT2-GFP yeast: modulators of CIT2-GFP expression in yeast, primary screen, S. cerevisiae, GFP fusion, multiplex flow cytometry, MLPCN library; S. cerevisiae CIT2-GFP strain, 3 h; 100 means same as DMSO wells; GFP response vs DMSO, % at 10 µM; 320,000 tested, 0.065% active;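 active means GFP response relative to DMSO above a set limit, near the screen mean plus 3 SD, cut at about 150% in these data; inconclusive means Fewer than 70 cells measured for a yeast strain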;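 further: ratio of well median GFP fluorescence to mean of DMSO wells on the plate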
RPL19A TOR yeast: RPL19A-GFP expression modulators in yeast, primary screen, cell-based, S. cerevisiae, multiplex flow cytometry, MLPCN | AID 2025, 2009 | percent response vs DMSO, % at 10 µM | S. cerevisiae RPL19A-GFP strain, 3 h; stronger effect = lower value | 330,000 tested, 0.3% active;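 active means percent response vs DMSO below 50%; inconclusive means fewer than 70 events counted for the yeast strain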;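 further: median channel GFP fluorescence of the barcoded RPL19A-GFP strain; lower means less RPL19A-GFP as with rapamycin TOR inhibition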
MEP2-GFP yeast: modulators of MEP2-GFP levels in yeast, primary screen, S. cerevisiae, multiplex flow cytometry, MLPCN library | 330,000 tested, 0.51% active | GFP response vs DMSO, % at 10 µM | S. cerevisiae MEP2-GFP strain, 3 h; 100% = DMSO control level | AID 2016, 2009;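 active means GFP response versus DMSO above a set limit, roughly screen mean plus 3 SD, cut at about 180% in these data; inconclusive means fewer than 70 cells counted for a yeast strain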;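 further: median GFP fluorescence of the barcode-gated MEP2-GFP cells per well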
DSG3 Ab inh: inhibitors of pemphigus antibody binding to DSG3, primary screen, biochemical, bead-based, flow cytometry, scFv-GFP; Desmoglein-3 (Homo sapiens), P32926; DSG3-coupled beads, scFv-anti-DSG3-GFP binding; stronger effect = lower value; binding (percent of control), % at 10 µM; 310,000 tested, 0.48% active; AID 588358, 2011;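 active means binding more than 3 SD below its plate's average and above zero; inconclusive means below that plate limit but binding exactly zero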;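 further: hits lower antibody fragment binding to DSG3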
Target sequence (P32926 whole entry, looked up, the tested form may be a part): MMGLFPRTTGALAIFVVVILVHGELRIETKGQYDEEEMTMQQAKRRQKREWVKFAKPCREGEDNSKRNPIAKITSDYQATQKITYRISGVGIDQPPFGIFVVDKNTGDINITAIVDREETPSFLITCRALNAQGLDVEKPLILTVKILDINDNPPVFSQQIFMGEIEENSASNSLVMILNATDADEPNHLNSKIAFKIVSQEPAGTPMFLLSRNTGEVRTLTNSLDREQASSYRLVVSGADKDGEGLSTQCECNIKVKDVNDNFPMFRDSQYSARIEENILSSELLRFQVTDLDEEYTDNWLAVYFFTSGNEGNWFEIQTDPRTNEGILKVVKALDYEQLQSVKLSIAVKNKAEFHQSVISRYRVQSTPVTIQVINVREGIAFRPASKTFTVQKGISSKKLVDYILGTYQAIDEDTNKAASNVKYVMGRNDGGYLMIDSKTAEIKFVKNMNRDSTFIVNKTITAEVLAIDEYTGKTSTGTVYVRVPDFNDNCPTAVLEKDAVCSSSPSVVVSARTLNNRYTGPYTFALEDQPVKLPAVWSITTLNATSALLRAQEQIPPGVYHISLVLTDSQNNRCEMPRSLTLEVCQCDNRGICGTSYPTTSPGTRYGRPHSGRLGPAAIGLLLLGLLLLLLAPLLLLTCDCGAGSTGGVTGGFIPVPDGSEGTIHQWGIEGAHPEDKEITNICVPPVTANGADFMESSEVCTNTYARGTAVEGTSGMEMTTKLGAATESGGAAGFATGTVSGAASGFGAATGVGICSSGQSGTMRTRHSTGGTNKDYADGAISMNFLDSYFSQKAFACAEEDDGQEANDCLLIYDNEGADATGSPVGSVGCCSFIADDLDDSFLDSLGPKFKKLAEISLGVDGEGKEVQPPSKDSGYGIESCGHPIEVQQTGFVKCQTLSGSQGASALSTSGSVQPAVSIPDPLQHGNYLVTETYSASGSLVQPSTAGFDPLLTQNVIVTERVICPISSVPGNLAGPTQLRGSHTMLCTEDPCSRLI
AGP1-GFP MLPCN: modulators of AGP1-GFP expression in yeast TOR pathway, primary screen, cell-based, multiplex flow cytometry, S. cerevisiae, MLPCN library | 320,000 tested, 0.02% active | GFP response vs DMSO, % at 10 µM | 3 h; GFP as percent of DMSO wells;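 active means GFP response relative to DMSO above a set limit, near screen average plus 3 SD, cut at about 150% in these data; inconclusive means fewer than 70 cells counted for the yeast strain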;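 further: median GFP channel fluorescence of the gated AGP1 strain per well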
Each line names hits and unclear results; the compound was inactive in the other large screens; [ ] = remark or other dose. Rows were chosen to be rich in hits. Some 1.2% of all compounds tested hit in one or more screens of this group.

CCCOc1ccc(-c2c(C(=O)N/N=C/C3CC=CCC3)nnn2-c2nonc2N)cc1 (configuration not stated)	none (no result: DSG3 Ab inh)
CCc1c(C)c2cc(Cl)c(O)c(CN(C)C)c2oc1=O	MEP2-GFP yeast 193
CN1CCN(C(CNC(=O)C(=O)Nc2ccc3c(c2)OCO3)c2ccc(F)cc2)CC1 (configuration not stated)	none
N=c1c(S(=O)(=O)c2ccccc2)cc2c(=O)n3ccccc3nc2n1CCCN1CCOCC1	CIT2-GFP yeast inconclusive, MEP2-GFP yeast 233[may fluoresce violet], AGP1-GFP MLPCN inconclusive
Nc1ccc(-c2c3ccc(=O)cc-3oc3cc(O)ccc23)cc1C(=O)O	LAP4-GFP MLPCN 157
CC1CCN(C(=O)Cn2cc(S(=O)(=O)CC(=O)N3CCOCC3)c3ccccc32)CC1	none (no result: DSG3 Ab inh)
CC(C)[C@H]1COCCS(=O)(=O)N1Cc1ccccc1-c1cccc(Cl)c1	none (no result: LAP4-GFP MLPCN, CIT2-GFP yeast, RPL19A TOR yeast, MEP2-GFP yeast, AGP1-GFP MLPCN)
COc1ccc(C2c3c(oc4ccccc4c3=O)C(=O)N2CCN2CCOCC2)cc1OC (configuration not stated)	MEP2-GFP yeast 188
CCOc1cc(C=NN2CCCCCC2)ccc1O	none (no result: LAP4-GFP MLPCN, CIT2-GFP yeast, RPL19A TOR yeast, MEP2-GFP yeast, AGP1-GFP MLPCN)
CC(=O)n1cc(/C=N/NC(=O)c2ccccc2O)c2ccccc21	none
Cc1ccnc(SCC(=O)N2CCC(C(N)=O)CC2)n1	CIT2-GFP yeast inconclusive, RPL19A TOR yeast 15[may fluoresce violet], MEP2-GFP yeast 358[may fluoresce violet], AGP1-GFP MLPCN inconclusive (no result: DSG3 Ab inh)
CN1CCN(Cc2nc3ccccc3c(=O)n2Cc2nc(-c3ccc([N+](=O)[O-])cc3)cs2)CC1	DSG3 Ab inh -160
CCCn1c(SC(C)C(=O)NC2CCCC(C)C2C)n[nH]c1=O (configuration not stated)	DSG3 Ab inh 79 (no result: LAP4-GFP MLPCN, CIT2-GFP yeast, RPL19A TOR yeast, MEP2-GFP yeast, AGP1-GFP MLPCN)
COc1cc(/C=C2\CC/C(=C\c3cc(OC)c(OC)c(OC)c3)C2=O)cc(OC)c1OC	none
CCOc1ccc(-c2c(C(=O)N/N=C/c3ccco3)nnn2-c2nonc2N)cc1	DSG3 Ab inh 3.4
CC1(C)CC[C@]2(CO)CC[C@]3(C)C(=CCC4[C@@]5(C)CC[C@H](O)[C@@](C)(CO)C5CC[C@]43C)[C@@H]2C1 (some centres not stated)	none
COc1ncnc2c1oc1nc(C(C)C)c3c(c12)CC(C)(C)OC3	RPL19A TOR yeast 44[may fluoresce violet], MEP2-GFP yeast 531[may fluoresce violet] (no result: CIT2-GFP yeast)
O=C(Nc1c2c(nn1-c1ccccc1)CS(=O)C2)c1ccco1 (configuration not stated)	LAP4-GFP MLPCN 168
CCOC(=O)c1sc(N)nc1C(F)(F)F	none (no result: LAP4-GFP MLPCN, CIT2-GFP yeast, RPL19A TOR yeast, MEP2-GFP yeast, AGP1-GFP MLPCN)
CCCCn1nc(C(=O)Nc2c(C)n(C)n(-c3ccccc3)c2=O)c2ccccc2c1=O	none
O=C(Nc1cccc([N+](=O)[O-])c1)c1ccccc1	none
CC(=O)N(/N=C/c1ccc(C)cc1)c1nc(CCl)cs1	none
Cn1c(=O)c(NCCO)c2c3c(cccc31)C(=O)c1ccccc1-2	none
CCOC(=O)C(=O)Cc1cccnn1	DSG3 Ab inh 47 (no result: LAP4-GFP MLPCN, CIT2-GFP yeast, RPL19A TOR yeast, MEP2-GFP yeast, AGP1-GFP MLPCN)
Cc1nc2ccc(Br)cn2c1C(=O)N/N=C\c1ccccc1Cl	MEP2-GFP yeast 248
O=C1CCCC(O)=C1Sc1cc(Cl)c(Cl)cc1Cl	none
O=C(OCn1nnc2ccccc2c1=O)c1ccco1	none
O=C1C=C(NCCc2cc(Br)c(O)c(Br)c2)C(=O)c2ncccc21	DSG3 Ab inh 58 (no result: LAP4-GFP MLPCN, CIT2-GFP yeast, RPL19A TOR yeast, MEP2-GFP yeast, AGP1-GFP MLPCN)
Cc1c(NC(=O)CN2CCN(C(c3ccccc3)c3ccccc3)CC2)c(=O)n(-c2ccccc2)n1C	CIT2-GFP yeast inconclusive, RPL19A TOR yeast 27[may fluoresce violet], MEP2-GFP yeast 487[may fluoresce violet], AGP1-GFP MLPCN inconclusive
Cc1cc(C)c2sc(NC(=O)c3ccc([N+](=O)[O-])o3)nc2c1	LAP4-GFP MLPCN 194[may fluoresce violet], CIT2-GFP yeast inconclusive
COc1ccc(C2Nc3ccccc3C(=O)N2Cc2ccco2)cc1COc1ccccc1F (configuration not stated)	none
Cc1c(NC(=O)Nc2ccc3c(c2)OCO3)c(=O)n(-c2ccccc2)n1C	LAP4-GFP MLPCN 260, MEP2-GFP yeast 225, AGP1-GFP MLPCN 161
Cc1cc(=O)oc2cc(OCc3ccc(C(=O)OCC(=O)NC4CCS(=O)(=O)C4)cc3)ccc12 (configuration not stated)	DSG3 Ab inh 70
Cc1onc(-c2ccccc2)c1C(=O)NC(=S)NNC(=O)c1ccncc1	none
CCOC(=O)C1(C)/C(=N/Nc2ccccc2Cl)C(=O)C(=O)N1c1ccccc1 (configuration not stated)	CIT2-GFP yeast inconclusive, RPL19A TOR yeast 41[may fluoresce violet], MEP2-GFP yeast 561[may fluoresce violet] (no result: DSG3 Ab inh, AGP1-GFP MLPCN)
O=C1N[C@H]2CC=C[C@H]2Nc2ccccc21	DSG3 Ab inh 68 (no result: LAP4-GFP MLPCN, CIT2-GFP yeast, RPL19A TOR yeast, MEP2-GFP yeast, AGP1-GFP MLPCN)
CCCCCOc1ccc(C(=O)CCC(=O)NC(C)c2ccc(S(N)(=O)=O)cc2)cc1 (configuration not stated)	none
NCCSc1c(-c2ccc(F)cc2)[nH]c2ccccc12	CIT2-GFP yeast inconclusive, MEP2-GFP yeast 616[may fluoresce violet]
Cc1onc(-c2ccccc2)c1C(=O)NC(=S)NNC(=O)c1ccco1	LAP4-GFP MLPCN 158
CCOc1ccc(S(=O)(=O)NC(Cc2cnc[nH]2)C(=O)O)cc1 (configuration not stated)	DSG3 Ab inh 8.8
CC(C)C(C(=O)O)N1C(=O)/C(=C/C=C/c2ccco2)SC1=S (configuration not stated)	DSG3 Ab inh 76
O=c1[nH]c(CN2CCN(c3ccccc3)CC2)nc2scc(-c3ccccc3)c12	none
CC1(C)CC(=O)C(C(C2=C(O)CC(C)(C)CC2=O)c2cccs2)C(=O)C1 (configuration not stated)	MEP2-GFP yeast 185
CC(C)n1c(SCC(=O)N2CCCCC2)nc2c1c(=O)n(C)c(=O)n2C	CIT2-GFP yeast inconclusive, MEP2-GFP yeast 305[may fluoresce violet]
CCOC(=O)C1=C(N)n2c(s/c(=C\c3ccncc3)c2=O)=C(C(=O)OCC)C1c1ccncc1 (configuration not stated)	none
Cc1nnc2sc(SCC(=O)Nc3nccs3)nn2c1=O	CIT2-GFP yeast inconclusive, RPL19A TOR yeast 22[may fluoresce violet], MEP2-GFP yeast 235[may fluoresce violet], AGP1-GFP MLPCN inconclusive
Cc1cccc(-n2nc3c(c2NC(=O)c2ccco2)CS(=O)C3)c1C (configuration not stated)	none
Cc1ccc(Cl)cc1NC(=O)Cn1cc(C(F)(F)F)cc(Cl)c1=O	none
CCC1=Nc2cc(C(=O)NCc3ccco3)ccc2Sc2ccc(Cl)cc21	none
CC(C)c1ccc(NC(=O)c2cccc(Br)c2)cc1	none
COc1ccc(C2Nc3ccccc3C(=O)N2Cc2ccco2)cc1COc1ccc(NC(C)=O)cc1 (configuration not stated)	DSG3 Ab inh 37
Cc1ccc(C(=O)/C=C/c2cc(Br)cc(Br)c2O)o1	none
CCCCCN(C(=O)CSc1n[nH]c(-c2ccc(C)cc2)n1)c1c(N)n(CCCC)c(=O)[nH]c1=O	none
CCc1noc(C)c1C(=O)N1CCN(S(=O)(=O)c2ccc(Br)cc2Cl)CC1	none
Cc1ccc(C(NC(=O)c2cccc(S(=O)(=O)N3CCN(C)CC3)c2)c2ccccc2)cc1 (configuration not stated)	none

Bioassay records: PubChem, NMMLSC
